The campaign covered roughly 220,000 compounds. About 920 (0.42%) were called active. Cut-off read from the data, not from the text of the source: active = inhibition above about 15%; inactive = the rest. Only a selection was taken, and actives are over-represented in it overall.

This assay deals with Transitional endoplasmic reticulum ATPase (Homo sapiens) (UniProt P55072). The assay is described as follows: inhibitors of human p97 ATPase, primary screen, biochemical (AID 1481).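 Note: 0% = DMSO vehicle and 100% = wells lacking enzyme.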 Conditions: recombinant p97 ATPase, Kinase-Glo ATP luminescence, 3 h; at 8 µM; stronger effect = higher value.
Sequence of Transitional endoplasmic reticulum ATPase (Homo sapiens) (P55072 whole entry, looked up): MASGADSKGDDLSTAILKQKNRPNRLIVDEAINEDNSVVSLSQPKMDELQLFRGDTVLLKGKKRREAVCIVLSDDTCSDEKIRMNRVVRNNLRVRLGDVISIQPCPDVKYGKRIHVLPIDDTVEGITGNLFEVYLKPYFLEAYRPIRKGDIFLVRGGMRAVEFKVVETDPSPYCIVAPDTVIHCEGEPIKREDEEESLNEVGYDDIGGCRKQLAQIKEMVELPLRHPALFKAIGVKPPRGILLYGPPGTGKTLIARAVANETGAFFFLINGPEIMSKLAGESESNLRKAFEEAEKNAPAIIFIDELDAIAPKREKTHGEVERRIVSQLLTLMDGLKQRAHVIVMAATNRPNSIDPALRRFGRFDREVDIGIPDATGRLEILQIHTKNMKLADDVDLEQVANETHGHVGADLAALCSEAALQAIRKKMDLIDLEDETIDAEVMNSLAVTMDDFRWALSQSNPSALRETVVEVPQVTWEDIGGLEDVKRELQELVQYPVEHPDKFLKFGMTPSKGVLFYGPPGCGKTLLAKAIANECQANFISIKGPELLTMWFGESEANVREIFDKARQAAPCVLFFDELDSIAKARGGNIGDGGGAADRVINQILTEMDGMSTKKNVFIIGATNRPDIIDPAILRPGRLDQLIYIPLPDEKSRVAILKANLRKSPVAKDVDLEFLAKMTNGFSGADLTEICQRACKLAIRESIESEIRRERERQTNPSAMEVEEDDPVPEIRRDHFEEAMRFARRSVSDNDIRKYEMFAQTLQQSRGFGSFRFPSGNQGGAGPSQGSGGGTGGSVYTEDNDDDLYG
Consider `O=c1[nH]c(CN2CC=C(c3ccccc3)CC2)nc2scc(-c3cccs3)c12`, for which the inhibition – broadly, the relative decrease from the control value, in per cent – is 15.1% (active). The same measure for `O=c1c2ccccc2nc(-c2ccccc2)n1-c1ccccn1`: 3.57% (inactive); for `N=c1ccccn1Cc1ccccc1`: 10.5% (inactive). The same measure for `CNC(=O)Nc1ccc(C(O)(C(=O)OC)C(F)(F)F)cc1` (stereo not given): -1.08% (inactive). The same measure for `CC(=O)Nc1ccccc1C(=O)OCC(=O)c1cccc2ccccc12`: -0.08% (inactive).

Source of the values: PubChem BioAssay AID1481 (The Scripps Research Institute Molecular Screening Center, 2009).
